# Experimental data reported in the supplement of paper PMC8728848.
# Only a selection was taken, and the strongest signals are over-represented in it overall.
# B1: BT3172pd (Bacteroides thetaiotaomicron) (protein)
# chain: MLPLRAEHYYYKQISLKEGLPSNVRCILRDEQGFIWIGTKAGLGKFDGHQLKRYKHQANDPHSLLHNLIYQIAEDKQHNIWILTEKGIARYQQQSNNFTFPTDEEGNYITAYSFCLVPDGILFGGKDRIYKYSYKDSSLRLLQYFNANSFKITALSVWDSKTLLCCSRWTGLYLVDLQTGEHRRPPFDCGPEITSMITDSKNRIWIAPYSGGLRCYSRDGKLSASYTTHNSSLSNDIVLSLAEREEQLWIGTDGGGINILHPETGEISQLEYIPGRENYSLPANSILCLHNDYNNNVWAGSTCNGLISIREVSMKTYTDVVPGNDRGLSNGTVRSLYRQSPDSIWIGTDGGGINLFSPHTEKFTHYSSTWGDKVAFISGFTPGKLLISLFSKGVFVFNPATGEKQPFTIIDKETTTRLCNRGKSVNLYQNTPNTVLFLGDHIYQYHLKEKKFSTITEEEGKDIVGTLVPFDHQENLTYINDIKHIYELDDQTSRLKTVFECYTDTVISSVSHDEQGHFWIGSNFGLIHYDPVLKSRTLVPTNLFTEINMVLCDQKGKVWIGVDNMLFAYFIKEQKFVLFGESNGAIQNEYLPNARLVNEQGDAYIGGVKGMLRIDGQLLLNTSEMPELQLLDITINGESANHEWYNHPAKISVPWNSNISIRIMSREEDIFRQKIYRYQIEGLNNEYTESYNPELVIRSLLPGSYRIMASCTAKDGSWIPDQQVLELTVLPPWYRTHHHHHH
# Key:
# Experiment in all cases: glycan array binding signal (z-score within array); higher = stronger binding
# Conditions in all cases: glycan notation: IUPAC condensed, linker removed
# [1] = molecular target: Fuc(a1-2)Gal(b1-3)GalNAc(b1-3)Gal
# Method in brief: (§1)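 The binding signal is a Z-score computed within each array. Data were drawn from 3228 arrays in the Consortium for Functional Glycomics database, restricted to those with a known protein sequence. Scores were averaged over arrays of the same protein sequence at different concentrations or buffers, and over linkers, and negative values can be taken as non-binding.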
# [2] = molecular target: Fuc(a1-2)Gal(b1-4)GlcNAc(b1-3)Gal(b1-4)GlcNAc(b1-3)Gal(b1-4)GlcNAc
# Method in brief: as §1
# [3] = molecular target: Fuc(a1-2)Gal(b1-4)GlcNAc(b1-3)GalNAc
# Method in brief: as §1
# [4] = molecular target: Fuc(a1-2)Gal(b1-4)[Fuc(a1-3)]GlcNAc(b1-3)Gal(b1-4)[Fuc(a1-3)]GlcNAc
# Method in brief: as §1
# [5] = molecular target: Fuc(a1-2)[Gal(a1-3)]Gal(b1-3)GalNAc
# Method in brief: as §1
# [6] = molecular target: Fuc(a1-2)[Gal(a1-3)]Gal(b1-4)GlcNAc
# Method in brief: as §1
# [7] = molecular target: Fuc(a1-2)[Gal(a1-3)]Gal(b1-4)GlcNAc(b1-3)[Fuc(a1-2)[Gal(a1-3)]Gal(b1-4)GlcNAc(b1-6)]GalNAc
# Method in brief: as §1
# [8] = molecular target: Fuc(a1-2)[Gal(a1-3)]Gal(b1-4)[Fuc(a1-3)]GlcNAc(b1-3)GalNAc
# Method in brief: as §1
# [9] = molecular target: Fuc(a1-2)[GalNAc(a1-3)]Gal(b1-4)GlcNAc
# Method in brief: as §1
# [10] = molecular target: Fuc(a1-3)GlcNAc
# Method in brief: as §1
# [11] = molecular target: Fuc(a1-3)[Gal(b1-4)]GlcNAc(b1-2)Man(a1-3)[Fuc(a1-3)[Gal(b1-4)]GlcNAc(b1-2)Man(a1-6)]Man(b1-4)GlcNAc(b1-4)[Fuc(a1-6)]GlcNAc
# Method in brief: as §1
# [12] = molecular target: Gal(a1-2)Gal
# Method in brief: as §1
# [13] = molecular target: Gal(a1-3)Gal(b1-4)Glc
# Method in brief: as §1
# [14] = molecular target: Gal(a1-3)Gal(b1-4)GlcNAc
# Method in brief: as §1
# [15] = molecular target: Gal(a1-3)Gal(b1-4)[Fuc(a1-3)]GlcNAc(b1-2)Man(a1-3)[Gal(a1-3)Gal(b1-4)[Fuc(a1-3)]GlcNAc(b1-2)Man(a1-6)]Man(b1-4)GlcNAc(b1-4)GlcNAc
# Method in brief: as §1
# [16] = molecular target: Gal(a1-3)[Gal(a1-4)]Gal(b1-4)GlcNAc
# Method in brief: as §1
# [17] = molecular target: Gal(b1-3)GlcNAc(b1-6)[Gal(b1-3)]GalNAc
# Method in brief: as §1
# [18] = molecular target: Gal(b1-4)GlcNAc(b1-2)Man(a1-3)[Gal(b1-4)GlcNAc(b1-2)Man(a1-6)]Man(b1-4)GlcNAc(b1-4)[Fuc(a1-6)]GlcNAc
# Method in brief: as §1
# [19] = molecular target: Gal(b1-4)GlcNAc(b1-2)Man(a1-3)[Man(a1-6)]Man(b1-4)GlcNAc(b1-4)GlcNAc
# Method in brief: as §1
# [20] = molecular target: Gal(b1-4)GlcNAc(b1-2)Man(a1-6)[GlcNAc(b1-2)Man(a1-3)]Man(b1-4)GlcNAc(b1-4)GlcNAc
# Method in brief: as §1
# [21] = molecular target: Gal(b1-4)GlcNAc(b1-2)[Gal(b1-4)GlcNAc(b1-4)]Man(a1-3)[GlcNAc(b1-4)][Gal(b1-4)GlcNAc(b1-2)Man(a1-6)]Man(b1-4)GlcNAc(b1-4)GlcNAc
# Method in brief: as §1
# [22] = molecular target: Gal(b1-4)GlcNAc(b1-3)Gal(b1-4)GlcNAc(b1-3)Gal(b1-4)GlcNAc(b1-3)Gal(b1-4)GlcNAc(b1-3)Gal(b1-4)GlcNAc(b1-2)Man(a1-3)[Gal(b1-4)GlcNAc(b1-3)Gal(b1-4)GlcNAc(b1-3)Gal(b1-4)GlcNAc(b1-3)Gal(b1-4)GlcNAc(b1-3)Gal(b1-4)GlcNAc(b1-2)Man(a1-6)]Man(b1-4)GlcNAc(b1-4)GlcNAc
# Method in brief: as §1
# [23] = molecular target: Gal(b1-4)GlcNAc(b1-3)Gal(b1-4)GlcNAc(b1-3)GalNAc
# Method in brief: as §1
# [24] = molecular target: Gal(b1-4)GlcNAc(b1-3)Gal(b1-4)[Fuc(a1-3)]GlcNAc(b1-3)Gal(b1-4)[Fuc(a1-3)]GlcNAc
# Method in brief: as §1
# [25] = molecular target: Gal3S(b1-4)GlcNAc
# Method in brief: as §1
# [26] = molecular target: GalNAc(a1-3)GalNAc
# Method in brief: as §1
# [27] = molecular target: GalNAc(b1-4)GlcNAc(b1-2)Man(a1-3)[GalNAc(b1-4)GlcNAc(b1-2)Man(a1-6)]Man(b1-4)GlcNAc(b1-4)GlcNAc
# Method in brief: as §1
# [28] = molecular target: GalNAc3S(b1-4)[Fuc(a1-3)]GlcNAc
# Method in brief: as §1
# [29] = molecular target: Glc(a1-6)Glc(a1-6)Glc(a1-6)Glc
# Method in brief: as §1
# [30] = molecular target: GlcA3S(b1-3)Gal(b1-4)GlcNAc(b1-2)Man
# Method in brief: as §1
# [31] = molecular target: GlcNAc(a1-4)Gal(b1-4)GlcNAc(b1-3)Gal(b1-4)GlcNAc
# Method in brief: as §1
# [32] = molecular target: GlcNAc(b1-2)[GlcNAc(b1-6)]Man(a1-6)[GlcNAc(b1-4)][GlcNAc(b1-2)Man(a1-3)]Man(b1-4)GlcNAc(b1-4)GlcNAc
# Method in brief: as §1
# [33] = molecular target: GlcNAc(b1-3)Gal(b1-4)GlcNAc(b1-3)Gal(b1-4)GlcNAc(b1-2)[GlcNAc(b1-3)Gal(b1-4)GlcNAc(b1-3)Gal(b1-4)GlcNAc(b1-6)]Man(a1-6)[GlcNAc(b1-3)Gal(b1-4)GlcNAc(b1-3)Gal(b1-4)GlcNAc(b1-2)Man(a1-3)]Man(b1-4)GlcNAc(b1-4)[Fuc(a1-6)]GlcNAc
# Method in brief: as §1
# [34] = molecular target: GlcNAc(b1-3)GalNAc
# Method in brief: as §1
# [35] = molecular target: Man(a1-3)[Man(a1-6)]Man
# Method in brief: as §1
# [36] = molecular target: Man(a1-3)[Man(a1-6)]Man(b1-4)GlcNAc(b1-4)GlcNAc
# Method in brief: as §1
# [37] = molecular target: Neu5Ac(a2-3)Gal(b1-3)[Fuc(a1-4)]GlcNAc
# Method in brief: as §1
# [38] = molecular target: Neu5Ac(a2-3)Gal(b1-3)[GlcNAc(b1-6)]GalNAc
# Method in brief: as §1
# [39] = molecular target: Neu5Ac(a2-3)Gal(b1-4)Glc
# Method in brief: as §1
# [40] = molecular target: Neu5Ac(a2-3)Gal(b1-4)GlcNAc(b1-2)[Neu5Ac(a2-3)Gal(b1-4)GlcNAc(b1-4)]Man(a1-3)[GlcNAc(b1-4)][Neu5Ac(a2-3)Gal(b1-4)GlcNAc(b1-2)[Neu5Ac(a2-3)Gal(b1-4)GlcNAc(b1-6)]Man(a1-6)]Man(b1-4)GlcNAc(b1-4)GlcNAc
# Method in brief: as §1
# [41] = molecular target: Neu5Ac(a2-3)Gal(b1-4)GlcNAc(b1-3)GalNAc
# Method in brief: as §1
# [42] = molecular target: Neu5Ac(a2-3)Gal(b1-4)GlcNAc(b1-6)[Gal(b1-3)]GalNAc
# Method in brief: as §1
# [43] = molecular target: Neu5Ac(a2-3)Gal(b1-4)GlcNAc6S
# Method in brief: as §1
# [44] = molecular target: Neu5Ac(a2-3)Gal(b1-4)[Fuc(a1-3)]GlcNAc(b1-2)Man
# Method in brief: as §1
# [45] = molecular target: Neu5Ac(a2-3)Gal6S(b1-4)GlcNAc
# Method in brief: as §1
# [46] = molecular target: Neu5Ac(a2-6)Gal
# Method in brief: as §1
# [47] = molecular target: Neu5Ac(a2-6)Gal(b1-4)GlcNAc(b1-2)Man(a1-6)[Gal(b1-4)GlcNAc(b1-2)Man(a1-3)]Man(b1-4)GlcNAc(b1-4)GlcNAc
# Method in brief: as §1
# [48] = molecular target: Neu5Ac(a2-6)Gal(b1-4)GlcNAc(b1-3)Gal(b1-4)GlcNAc(b1-2)Man(a1-3)[Neu5Ac(a2-6)Gal(b1-4)GlcNAc(b1-3)Gal(b1-4)GlcNAc(b1-2)Man(a1-6)]GalNAc
# Method in brief: as §1
# [49] = molecular target: Neu5Ac(a2-6)Gal(b1-4)GlcNAc(b1-3)Gal(b1-4)GlcNAc(b1-6)[Gal(b1-3)]GalNAc
# Method in brief: as §1
# [50] = molecular target: Neu5Ac(a2-6)Gal(b1-4)GlcNAc(b1-3)[Neu5Ac(a2-6)Gal(b1-4)GlcNAc(b1-6)]GalNAc
# Method in brief: as §1
# [51] = molecular target: Neu5Ac(a2-6)Gal(b1-4)GlcNAc(b1-6)GalNAc
# Method in brief: as §1
# [52] = molecular target: Neu5Ac(a2-8)Neu5Ac(a2-3)Gal(b1-4)GlcNAc
# Method in brief: as §1
# [53] = molecular target: Neu5Ac(b2-6)Gal(b1-4)GlcNAc
# Method in brief: as §1
# [54] = molecular target: Neu5Ac(b2-6)GalNAc
# Method in brief: as §1
binder,measurement,setting,value
B1,glycan array binding signal (z-score),[1],-1.16
same,glycan array binding signal (z-score),[2],-0.03
same,glycan array binding signal (z-score),[3],-0.024
same,glycan array binding signal (z-score),[4],-0.649
same,glycan array binding signal (z-score),[5],0.258
same,glycan array binding signal (z-score),[6],-0.52
same,glycan array binding signal (z-score),[7],5.41
same,glycan array binding signal (z-score),[8],-0.194
same,glycan array binding signal (z-score),[9],-0.511
same,glycan array binding signal (z-score),[10],-0.076
same,glycan array binding signal (z-score),[11],2.04
same,glycan array binding signal (z-score),[12],-0.237
same,glycan array binding signal (z-score),[13],-0.327
same,glycan array binding signal (z-score),[14],-0.339
same,glycan array binding signal (z-score),[15],2.4
same,glycan array binding signal (z-score),[16],2.39
same,glycan array binding signal (z-score),[17],-0.299
same,glycan array binding signal (z-score),[18],-0.075
same,glycan array binding signal (z-score),[19],-0.349
same,glycan array binding signal (z-score),[20],0.924
same,glycan array binding signal (z-score),[21],-0.47
same,glycan array binding signal (z-score),[22],5.07
same,glycan array binding signal (z-score),[23],-0.264
same,glycan array binding signal (z-score),[24],-0.565
same,glycan array binding signal (z-score),[25],0.279
same,glycan array binding signal (z-score),[26],-0.288
same,glycan array binding signal (z-score),[27],-0.134
same,glycan array binding signal (z-score),[28],6.05
same,glycan array binding signal (z-score),[29],0.665
same,glycan array binding signal (z-score),[30],-0.286
same,glycan array binding signal (z-score),[31],-0.207
same,glycan array binding signal (z-score),[32],-0.604
same,glycan array binding signal (z-score),[33],-0.268
same,glycan array binding signal (z-score),[34],3.09
same,glycan array binding signal (z-score),[35],-0.387
same,glycan array binding signal (z-score),[36],0.075
same,glycan array binding signal (z-score),[37],-0.042
same,glycan array binding signal (z-score),[38],-0.406
same,glycan array binding signal (z-score),[39],4.78
same,glycan array binding signal (z-score),[40],-0.441
same,glycan array binding signal (z-score),[41],0.355
same,glycan array binding signal (z-score),[42],-0.43
same,glycan array binding signal (z-score),[43],2.43
same,glycan array binding signal (z-score),[44],-0.094
same,glycan array binding signal (z-score),[45],0.228
same,glycan array binding signal (z-score),[46],4.96
same,glycan array binding signal (z-score),[47],0.765
same,glycan array binding signal (z-score),[48],-0.692
same,glycan array binding signal (z-score),[49],6.02
same,glycan array binding signal (z-score),[50],5.76
same,glycan array binding signal (z-score),[51],0.094
same,glycan array binding signal (z-score),[52],-0.788
same,glycan array binding signal (z-score),[53],-1.02
same,glycan array binding signal (z-score),[54],0.736
